The results in this text go back to PubChem BioAssay (EPA / NIEHS).

“And” between values parts separate entries of the source, which are not always exact repeats. Identical values can stand only once. Inconclusive results are not listed. Some structures have more than one record in an assay (separate samples or runs), and their calls can disagree. The source made the active and inactive calls. The calls were made as follows: active = hit-call score of the fitted dose curve at least 0.9, where 1 is the maximum; inconclusive = response in the unintended direction; inactive = score below 0.9.

Sequence of human Opioid Receptor Delta 1 (Opiate D1), OPRD1 (gene 4985) (P41143 whole entry, looked up): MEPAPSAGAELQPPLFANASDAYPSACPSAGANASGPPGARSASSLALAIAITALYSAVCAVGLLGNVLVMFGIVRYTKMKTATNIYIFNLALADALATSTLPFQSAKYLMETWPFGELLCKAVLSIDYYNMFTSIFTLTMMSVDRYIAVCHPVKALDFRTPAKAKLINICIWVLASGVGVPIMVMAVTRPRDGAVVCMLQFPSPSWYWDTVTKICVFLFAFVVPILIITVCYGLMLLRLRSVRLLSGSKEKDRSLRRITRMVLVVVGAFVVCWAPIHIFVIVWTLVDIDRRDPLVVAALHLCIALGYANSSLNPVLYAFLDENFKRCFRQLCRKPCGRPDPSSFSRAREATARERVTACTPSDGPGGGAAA
Sequence of human Thromboxane A2 Receptor (TXA2), TBXA2R (gene 6915) (P21731 whole entry, looked up): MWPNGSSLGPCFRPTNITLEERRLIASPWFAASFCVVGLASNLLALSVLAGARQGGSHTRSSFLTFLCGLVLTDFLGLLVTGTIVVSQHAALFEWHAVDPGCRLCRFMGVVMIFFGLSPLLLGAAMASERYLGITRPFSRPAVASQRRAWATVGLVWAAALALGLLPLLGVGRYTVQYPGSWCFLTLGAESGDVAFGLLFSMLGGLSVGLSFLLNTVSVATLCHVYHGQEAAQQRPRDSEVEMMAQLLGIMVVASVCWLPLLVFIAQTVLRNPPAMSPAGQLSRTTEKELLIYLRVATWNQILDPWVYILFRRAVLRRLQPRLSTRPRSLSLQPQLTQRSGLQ
Sequence of mouse Cholecystokinin, CCK1 Receptor (CCKA), Cckar (gene 12425) (O08786 whole entry, looked up): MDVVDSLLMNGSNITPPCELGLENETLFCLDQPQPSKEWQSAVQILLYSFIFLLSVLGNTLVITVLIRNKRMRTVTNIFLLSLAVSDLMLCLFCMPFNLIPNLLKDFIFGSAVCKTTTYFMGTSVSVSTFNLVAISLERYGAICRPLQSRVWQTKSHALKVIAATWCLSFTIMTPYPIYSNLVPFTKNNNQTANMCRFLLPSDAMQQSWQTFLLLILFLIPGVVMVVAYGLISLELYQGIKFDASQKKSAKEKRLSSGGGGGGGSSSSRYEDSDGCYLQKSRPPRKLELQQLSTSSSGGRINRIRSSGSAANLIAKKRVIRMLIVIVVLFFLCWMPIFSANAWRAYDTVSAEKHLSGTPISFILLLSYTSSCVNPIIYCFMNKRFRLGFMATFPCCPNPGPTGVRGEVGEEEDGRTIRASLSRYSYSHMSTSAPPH

The first assay has as its target human Opioid Receptor Delta 1 (Opiate D1), OPRD1 (gene 4985) (UniProt P41143). Description: NVS_GPCR_hOpiate_D1: NovaScreen (NVS) G Protein-Coupled Receptor Assay for human Opioid Receptor Delta 1 (Opiate D1) (AID 2283280). Here is the method:
NVS_GPCR_hOpiate_D1 is a biochemical, single-readout assay that uses extracted gene-proteins from CHO in a cell-free assay. Measurements were taken 1 hour after chemical dosing in a 96-well plate.NVS_GPCR_hOpiate_D1 is one of one assay component(s) measured or calculated from the NVS_GPCR_hOpiate_D1 assay. It is designed to make measurements of radioligand binding, a form of binding reporter, as detected with scintillation counting signals by Filter-based radiodetection technology.Data from the assay component NVS_GPCR_hOpiate_D1 was analyzed into 1 assay endpoint. This assay endpoint, NVS_GPCR_hOpiate_D1, was analyzed in the positive analysis fitting direction relative to DMSO as the negative control and baseline of activity. Using a type of binding reporter, loss-of-signal activity can be used to understand changes in the binding as they relate to the gene OPRD1. Furthermore, this assay endpoint can be referred to as a primary readout, because the performed assay has only produced 1 assay endpoint. To generalize the intended target to other relatable targets, this assay endpoint is annotated to the gpcr intended target family, where the subfamily is rhodopsin-like receptor.
Binding assays used specific radioligands (tritiated, iodinated) with non-radioactive competitive displacement ligands in agonist or antagonist protocols (as indicated) and various reference compounds and inhibitors to titrate specific binding to receptors and transporters. Most enzyme assays (CYPs, kinases, phosphatases, proteases, HDACs) used recombinant protein and specific substrates (fluorescence mostly, some colorimetric and radioactive) and inhibitors, followed by a biochemical separation of substrate and product. All assays for the biochemical HTS were initially run in duplicate at a single concentration (10 uM for CYP450 assays and 25 uM for all others). […] Each assay was run with positive and negative controls, and concurrent controls on every plate. The follow-up (secondary) screen tested active chemical-pairs in concentration series, as well as a few additional assays not tested in the primary screen, some selected negative inactives, and several cases re-run in the concentration series for confirmatory purposes.
The AC50 is the concentration giving half of the maximal activity seen. For the compound `Oc1cc(Cl)ccc1Oc1ccc(Cl)cc1Cl`, the AC50 is 10.7 µM (active) and 25.5 µM (active) and 9.39 µM (active); the call was inactive.

Take `O=S(=O)(O)C(F)(F)C(F)(F)C(F)(F)C(F)(F)C(F)(F)C(F)(F)C(F)(F)C(F)(F)F`: the compound was called inactive.

Regarding `CCCN(CCOc1c(Cl)cc(Cl)cc1Cl)C(=O)n1ccnc1`, the outcome was inactive.

As for `O=C(O)C(F)(F)C(F)(F)C(F)(F)C(F)(F)C(F)(F)C(F)(F)C(F)(F)F`, the outcome was inactive.

As for `Cc1cc(C)nc(NC(=O)NS(=O)(=O)c2ccccc2C(=O)OC2COC2)n1`, the outcome was inactive.

Consider `Oc1ccc(Cl)cc1Cc1ccccc1`, for which the AC50 was 25.2 µM (active) and 13.3 µM (active).

Another assay addresses human Thromboxane A2 Receptor (TXA2), TBXA2R (gene 6915) (UniProt P21731). Description: NVS_GPCR_hTXA2: NovaScreen (NVS) G Protein-Coupled Receptor Assay for human Thromboxane A2 Receptor (TXA2) (AID 2283282).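 Also: actives reduce bound radioligand signal relative to DMSO baseline.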 The method in brief: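 Screening ran at 25 uM in duplicate, with concentration series for confirmed actives. Each test measures radioligand binding to human platelet protein after 1 h, cell-free, using filter-based scintillation detection of signal loss relative to DMSO.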
As to `O=S(=O)(O)C(F)(F)C(F)(F)C(F)(F)C(F)(F)C(F)(F)C(F)(F)C(F)(F)C(F)(F)F`, the AC50 is 15.8 µM (active) [middle of 4 runs] and the outcome was inactive.

As for `O=C(O)C(F)(F)C(F)(F)C(F)(F)C(F)(F)C(F)(F)C(F)(F)C(F)(F)F`, the AC50 was 9.44 µM (active) and the call was inactive.

On to `Oc1ccc(Cl)cc1Cc1ccccc1`, for which the AC50 was 7.86 µM (active) and 5.43 µM (active); the outcome was inactive.

Another assay deals with mouse Cholecystokinin, CCK1 Receptor (CCKA), Cckar (gene 12425) (UniProt O08786). The assay is described as follows: NVS_GPCR_mCCKAPeripheral: NovaScreen (NVS) G Protein-Coupled Receptor Assay for mouse Cholecystokinin, CCK1 Receptor (CCKA) (AID 2283285). The method in brief:
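Chemicals were first screened in duplicate at 25 uM, with those meeting threshold (e.g., 30% inhibition) retested in singleton concentration series to 50 uM maximum. Binding of radioligand to mouse pancreatic membranes was read after 2 h by filtration and scintillation counting.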
On to `Oc1cc(Cl)ccc1Oc1ccc(Cl)cc1Cl`, for which the AC50 was 25.5 µM (active) and 38.4 µM (active); the outcome was inactive.

Regarding `CC(C)OC(=O)Nc1cccc(Cl)c1`, the AC50 is 15.7 µM (active).

Turning to `CCCN(CCOc1c(Cl)cc(Cl)cc1Cl)C(=O)n1ccnc1`, the AC50 was 10.5 µM (active).

As to `Oc1ccc(Cl)cc1Cc1ccccc1`, the AC50 is 25.2 µM (active) [middle of 5 runs].

The test system of the next assay is rabbit Platelet Activating Factor Receptor (PAF), gene 100354046. Description: NVS_GPCR_rabPAF: NovaScreen (NVS) G Protein-Coupled Receptor Assay for rabbit Platelet Activating Factor Receptor (PAF) (AID 2283287). The method in brief:
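Rabbit platelet membrane preparation; radioligand displacement read by filter-based scintillation counting 1 h after dosing, loss of signal versus DMSO. Primary screen in duplicate at 25 uM, actives followed up in concentration series.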
For `CCS(=O)(=O)c1cccnc1S(=O)(=O)NC(=O)Nc1nc(OC)cc(OC)n1`, the compound was called inactive.

Turning to `CCOc1nc(NC)nc(NC(=O)NS(=O)(=O)c2ccccc2C(=O)OC)n1`, the result was inactive.

With `[2H]C1([2H])[n+]2ccccc2-c2cccc[n+]2C1([2H])[2H]`, the result was inactive.

On to `O=S(=O)(O)C(F)(F)C(F)(F)C(F)(F)C(F)(F)C(F)(F)C(F)(F)C(F)(F)C(F)(F)F`, for which the compound was called inactive.

Take `COP(=O)(OC)OC=C(Cl)Cl`: the compound was classed as inactive.

As for `O=C(Nc1ccccc1)Nc1cnns1`, the compound was classed as inactive.

In the case of `O=C(O)CCCOc1ccc(Cl)cc1Cl`, the half-maximal activity concentration (AC50) is 15.8 µM (active).

On to `CCOCN(C(=O)CCl)c1c(C)cccc1CC`, for which the half-maximal activity concentration (AC50) is 15.2 µM (active).

Take `Cc1cc(C)nc(NC(=O)NS(=O)(=O)c2ccccc2C(=O)OC2COC2)n1`: the compound was called inactive.
